# GRK2 inh = blocks RNA aptamer binding to human GRK2; P25098; bead flow cytometry, FAM-aptamer displacement from GRK2; inhibition of aptamer binding, % at 10 µM; hit rate 0.59% among 330,000; AID 488847;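 active = inhibition of aptamer binding above 40%, roughly 3 SD of noise, on plates passing a quality check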;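 note: median bead fluorescence of bound FAM aptamer so fluorescent compounds give negative values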
# Target sequence (P25098 whole entry, looked up): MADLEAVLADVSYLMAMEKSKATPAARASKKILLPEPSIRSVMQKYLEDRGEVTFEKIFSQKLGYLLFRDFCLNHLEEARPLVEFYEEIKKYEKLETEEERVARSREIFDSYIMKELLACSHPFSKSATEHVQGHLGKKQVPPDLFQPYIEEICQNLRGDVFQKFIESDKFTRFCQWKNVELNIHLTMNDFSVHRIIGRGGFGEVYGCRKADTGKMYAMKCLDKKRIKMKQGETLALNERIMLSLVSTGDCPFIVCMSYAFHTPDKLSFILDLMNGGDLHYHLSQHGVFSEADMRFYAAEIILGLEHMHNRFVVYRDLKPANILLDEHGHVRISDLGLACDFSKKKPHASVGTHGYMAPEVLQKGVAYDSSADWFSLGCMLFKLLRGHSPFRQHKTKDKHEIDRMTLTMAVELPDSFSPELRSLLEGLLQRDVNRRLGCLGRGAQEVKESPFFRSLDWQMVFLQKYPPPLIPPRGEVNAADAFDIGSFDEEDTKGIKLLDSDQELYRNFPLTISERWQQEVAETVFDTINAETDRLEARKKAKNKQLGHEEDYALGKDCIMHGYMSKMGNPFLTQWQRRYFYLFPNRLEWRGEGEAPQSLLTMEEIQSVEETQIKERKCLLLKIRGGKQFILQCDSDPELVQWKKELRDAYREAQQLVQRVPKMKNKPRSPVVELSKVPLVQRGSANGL
# NadD inh = inhibitors of Staphylococcus aureus NadD | AID 602399 | purified NadD enzyme, colorimetric absorbance read-out | hit rate 0.78% among 360,000 | inhibition, % at 20 µM; in the data active = inhibition above about 26%
# B2AR ag = activates human beta-2 adrenergic receptor causing internalization. response, % (concentration not given with the values). Am2.2-beta2AR cells, FAP receptor internalization, flow cytometry. hit rate 0.43% among 340,000;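 active = response above a set limit, near 3 SD of response in nonfluorescent compounds, cut at about 42% in these data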
# Exocytosis inh = lytic granule exocytosis inhibition; hit rate 0.66% among 360,000; TALL-104 LAMP-1 surface exposure, flow cytometry; cells stimulated with thapsigargin and PMA; inhibition, % at 10 µM; AID 651702;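 active = inhibition above about 55%, limit read from the data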
# PP1 counter = PP1-alpha (human) inhibition in PP5 counter-screen; inhibition, % at 6.7 µM; purified PP1alpha, OMFP fluorescence; hit rate 0.9% among 320,000;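 active = inhibition above the mean inhibition of all tested compounds plus 3 SD, computed separately for each screening campaign, cut at about 15% in these data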
# Starred values were filed as active, the others as inactive; / = not tested or not shown; ! = a repeat was not active. In the library only some 2.9% were active in any assay of this set; here they are far more common.
SMILES,GRK2 inh,NadD inh,B2AR ag,Exocytosis inh,PP1 counter
COc1cccc(C(=O)NN2CC(O)=C(c3nc(C)cs3)C2=N)c1,0,-3,10,2,-1
Cc1ccc(-n2c(N)c(C(=O)Nc3c(C)n(C)n(-c4ccccc4)c3=O)c3nc4ccccc4nc32)cc1,4,4,68*,-1,5
COc1ccccc1C(=O)Nc1nc(-c2ccc(S(=O)(=O)N3CCOCC3)cc2)cs1,0,6,18,65*,4
Cc1ccccc1CN1C(=O)/C(=C\c2ccc(C(=O)NCCN3CCOCC3)cc2)Sc2ccccc21,0,-10,9,17,-1
Cc1ccc(NC(=O)CNC(C)c2ccccc2)cc1 (configuration not stated),0,-2,5,10,-2
O=[N+]([O-])c1cnc(Sc2ccncn2)c([N+](=O)[O-])c1,/,7,/,68*,/
CCOc1ccc(C2C(C(=O)c3ccc(C)o3)=C(O)C(=O)N2c2cc(C)on2)cc1OC (configuration not stated),4,4,1,3,9
COc1cc(/C=C/C(=O)c2ccc3c(c2)OCCO3)cc(Br)c1OCC(=O)N(C)C,1,-4,10,102*,1
Nc1ccc2cc3[nH]c4cc(N)ccc4c3nc2c1,/,54*,/,5,/
Cn1c(CNC(=O)CNC(=O)c2ccccc2F)cc(=O)n(C)c1=O,4,-3,-1,-2,-1
CCCCNC(=O)c1cc2c(=O)n3cccc(C)c3nc2n(Cc2ccccc2)c1=N,4,7,87*,5,-5
Nc1c(/C=C2/C=CC(=O)C(O)=C2)c(=O)nc2sc(CC(=O)N3CCCCC3)nn12,41*,15,-7,1,2
COC(=O)CSc1nc2ccc(NC(=O)c3ccccc3C(=O)N3CCOCC3)cc2s1,3,-1,17,7,0
CC(/C=C1\SC(=S)N(NS(=O)(=O)c2ccc(C)cc2)C1=O)=C\c1ccccc1,2,16,5,3,16*
O=C(C1=C(O)C(=O)N(CCCn2ccnc2)C1c1cccc(Br)c1)c1ccco1 (configuration not stated),2,2,-5,0,47*
CC(C)(C)c1ccc(S(=O)(=O)N2CCN(C(=O)C3CCC3)CC2)cc1,3,-3,-9,-8,-3
O=C1c2cc(Br)ccc2N(Cc2ccc(Br)cc2)S(=O)(=O)C1c1cc(Cl)c(Cl)cc1[N+](=O)[O-] (configuration not stated),2,32*,11,-5,/
Cc1cccc2c(N=Nc3ccc(S(=O)(=O)Nc4ccc(Cl)cc4)cc3[N+](=O)[O-])c(O)[nH]c12,0,33*,-3,-3,0
O=C(CN1C(=O)/C(=C/c2cccc(Br)c2)SC1=S)NC1=NCCS1,0,34*,4,-2,1
O=C(CN1C(=O)/C(=C/c2ccccc2)SC1=S)NNC(=O)c1ccccc1O,0,37*,2,-5,6
Cc1cc(C(C)(C)C)cc(S(=O)(=O)Nc2cccc(C(=O)O)c2)c1C,3,-4,11,-4,13
CCCCc1c(C)nn(-c2nnc3c4ccccc4n(C)c3n2)c1C,0,9,4,12,17*
O=C(Cn1cc([N+](=O)[O-])cn1)N1CCCc2ccccc21,0,4,-5,0,7
COc1ccc2c3c(n(C(=O)OC(C)(C)C)c2c1)C1CC=C(COC(C)=O)CN1CC3 (configuration not stated),/,/,/,4,/
C=CCn1c2ccccc2c(=O)c2cc(C#Cc3ccsc3)ccc21,0,/,/,/,17*
SMILES,GRK2 inh,NadD inh,B2AR ag,Exocytosis inh,PP1 counter
COc1ccc(S(=O)(=O)N2C(=O)/C(=C3\SC(N)=NC3=O)c3ccccc32)cc1,4,18,8,-1,-1
COc1ccc2nc(N3C(=O)C(O)=C(C(=O)c4ccco4)C3c3ccc(OC)c(OC)c3)sc2c1 (configuration not stated),/,7,/,-3,/
COc1ccc(/C=N/N=C/c2ccc(OC)c(OC)c2)cc1OC,1,0,3,1,-6
Cc1ccccc1-c1cnc(C(O)c2c(C)ccc3ccccc23)[nH]1 (configuration not stated),/,-4,/,4,/
C=CCn1c(SCC(=O)N(C)C)nc2sc3c(c2c1=O)CCC3,0,-2,-10,-5,4
Cc1ccc(C)n1-c1cccc(C(=O)O)c1,96*,/,/,/,14
CC(C)CC(=O)/C(=C\c1ccc(Cl)cc1Cl)n1cncn1,/,0,47*,38,/
Cc1ccc(Nc2ncnc3ccccc23)cc1,0,-7,4,4,2
CC(=O)Nc1ccc(S(=O)(=O)Nc2cccc3cccnc23)cc1,1,0,-1,-17,-1
O=C(O)CSc1cc(C(=O)c2cc(F)ccc2O)cn2c(=O)c3c(-c4ccccc4)csc3nc12,6,19,11,13,17*
Cc1c(O)cccc1C(=O)N[C@@H](CSc1ccccc1)[C@H](O)CN1C[C@H]2CCCC[C@H]2C[C@H]1C(=O)NC(C)(C)C,1,10,-11,4,17*!
COc1ccccc1CNC(=O)c1c(N)n(CCCN2CCOCC2)c2nc3ccccc3nc12,/,-11,26,72*,/
Cc1cccc(C)c1NC(=O)CN(C)C(=O)c1ccccc1OCc1ccc(F)cc1,2,-3,1,1,-3
COc1ccc(OC)c(S(=O)(=O)Oc2ccc(N)c3ccccc23)c1,4,9,6,75*,0
O=C(NCc1cccnc1)/C(=C/c1ccc(-c2cccc(C(F)(F)F)c2)o1)NC(=O)c1ccccc1,2,10,2,-1,7
Cc1csc2nc(O)c(C(=O)NCCC3=CCCCC3)c(=O)n12,0,9,0,-1,15
COc1ccc2nc(NC(=O)CN(C)S(=O)(=O)c3cccs3)sc2c1,13,0,4,-2,-2
N#C/C(=C\c1ccc(O)c(O)c1)C(=O)Nc1cccc2ncccc12,6,86*,16,4,13
C/C(Cn1nc([N+](=O)[O-])cc1C)=N\NC(=O)c1ccc(C(C)(C)C)cc1,0,1,16,-4,0
CC(CN1CCN(Cc2ccccc2)CC1)c1ccccc1 (configuration not stated),0,-2,-1,61*,0
CCc1nnc(NS(=O)(=O)c2ccc(N3C(=O)C4CC=C(Cl)CC4C3=O)cc2)s1 (configuration not stated),3,3,-5,-2,2
C#CCOCCOCCOCCNc1nc(N2CCN(C(=O)CCCCCCCCCCNC(=O)Cn3cc(C[C@@H](C)O)nn3)CC2)nc(N2CCN(C(=O)CCCCCCCCCCNC(=O)Cn3cc(C[C@@H](C)O)nn3)CC2)n1,1,6,15,-1,8
CCC1CCCCN1CCNC(=O)CCS(=O)(=O)c1ccc(Br)cc1 (configuration not stated),0,-6,2,1,-1
COc1ccc(Cl)cc1-c1nc(-c2ccc(NC(=O)c3ccncc3)cc2)no1,0,2,0,0,0

# Screens deposited in PubChem by several laboratories.
